According to PubChem BioAssay (Tox21):
Inconclusive results are not listed. Activity calls are given as the source filed them. Unless noted, calls follow the shape of the dose curve; as a rule, active = well fitted curve in the direction sought with a large enough effect in the repeat runs; inconclusive = weak or mixed curves; inactive = no such curve, though single readings can be large; an effect the other way counts as inactive or inconclusive.

How the values were obtained:
[1] = qHTS assay to test for compound auto fluorescence at 535 nm (green) in HEK293 cells (AID 720680)
[2] = qHTS assay to test for compound auto fluorescence at 460 nm (blue) in HEK293 cell free culture (AID 720681)
Method in brief: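 Blue fluorescence (Ex 405/Em 460 nm, triamterene-equivalent) was read immediately after pin transfer of compound or DMSO into medium (DMEM, 10% FBS) without cells.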

[3] = qHTS assay to test for compound auto fluorescence at 535 nm (green) in HEK293 cell free culture (AID 720682)
Method in brief: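 Read-out: 485/535 nm fluorescence intensity, calibrated against fluorescein. Medium only (DMEM + 10% FBS, no cells); test compound or DMSO vehicle added by pintool before plate reading.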

[4] = qHTS assay to test for compound auto fluorescence at 590 nm (red) in HEK293 cell free culture (AID 720683)
Method in brief: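 Red-channel autofluorescence of compounds in culture medium (DMEM, 10% FBS), no cells, measured at 540/590 nm. Rose Bengal sodium is the reference fluorophore for equivalence.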

[5] = qHTS assay to test for compound auto fluorescence at 590 nm (red) in HepG2 cell free culture (AID 720684)
Method in brief: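 Plate contents were MEM with 10% FBS plus test compound or DMSO, no cells. Fluorescence was recorded with 540 nm excitation and 590 nm emission.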

[6] = qHTS assay to test for compound auto fluorescence at 460 nm (blue) in HepG2 cell free culture (AID 720685)
Method in brief: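 Compound (23 nL) or DMSO pinned into cell-free MEM with 10% FBS; blue fluorescence read at 405/460 nm excitation/emission, expressed as auto-fluorescence equivalency to triamterene.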

[7] = qHTS assay to test for compound auto fluorescence at 460 nm (blue) in HepG2 cells (AID 720687)
Method in brief: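 Blue-channel autofluorescence (Ex/Em 405/460 nm, triamterene-equivalent) was measured after 1 hr compound exposure at 37 C, 5% CO2. Cells were HepG2, plated overnight at 37 C in MEM plus 10% FBS.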

[8] = molecular target: Glucocorticoid receptor (Homo sapiens) (UniProt P04150); assay: qHTS assay to identify small molecule agonists of the glucocorticoid receptor (GR) signaling pathway (AID 720691; active = well fitted activation curve with a large enough effect in the signal ratio in the repeat runs, not every such curve was filed as active; the % refers to the signal ratio)
Method in brief: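 Beta-lactamase reporter activity, read as fluorescence intensity, was measured in GR-bla HeLa cells exposed to compounds for 18 h at 37 C and then loaded with LiveBLAzer B/G FRET substrate for 2 h at room temperature.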

[9] = molecular target: Glucocorticoid receptor (Homo sapiens) (UniProt P04150); assay: qHTS assay to identify small molecule antagonists of the glucocorticoid receptor (GR) signaling pathway (AID 720692; active = well fitted inhibition curve with a large enough effect in the signal ratio in the repeat runs, not every such curve was filed as active; the % refers to the signal ratio)
Method in brief: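 Fluorescence from cleaved LiveBLAzer B/G FRET substrate reports GRE-driven beta-lactamase in HeLa cells; compounds are tested against 5 nM dexamethasone (final) over 18 h at 37 C, substrate incubation 2 h at room temperature.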

[10] = qHTS assay to identify small molecule antagonists of the glucocorticoid receptor (GR) signaling pathway - cell viability counter screen (AID 720693); also: nearly all actives have a fitted effect of over 55% in size
[11] = qHTS assay for identifying genotoxic compounds that show differential cytotoxicity against isogenic chicken DT40 cell lines with known DNA damage response pathways - wild type cell line (AID 743012); also: nearly all actives have a fitted effect of over 60% in size
Method in brief: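 Quantitative HTS on parental DT40 cells: 40 h compound treatment at 37 C/5% CO2, with viability then determined by CellTiter-Glo luminescence. Values serve as the DNA repair-proficient reference for differential cytotoxicity.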

[12] = qHTS assay for identifying genotoxic compounds that show differential cytotoxicity against isogenic chicken DT40 cell lines with known DNA damage response pathways - Rev3 mutant cell line (AID 743014); also: nearly all actives have a fitted effect of over 55% in size
[13] = qHTS assay for identifying genotoxic compounds that show differential cytotoxicity against isogenic chicken DT40 cell lines with known DNA damage response pathways - Rad54/Ku70 mutant cell line (AID 743015); also: nearly all actives have a fitted effect of over 60% in size
[14] = qHTS assay to identify small molecule antagonists of the androgen receptor (AR) signaling pathway - cell viability counter screen (AID 743033; also: nearly all actives have a fitted effect of over 45% in size)
[15] = qHTS assay to identify small molecule antagonists of the androgen receptor (AR) signaling pathway using the MDA cell line - cell viability counter screen (AID 743041; also: nearly all actives have a fitted effect of over 45% in size)
Method in brief: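 R1881-driven MDA-kb2 AR-luc cells, 3,000/well, were dosed with library compounds for 16 h; cell health came from CellTiter-Fluor fluorescence in the reporter wells.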

[16] = qHTS assay to test for compound auto fluorescence at 535 nm (green) in HepG2 cell free culture (AID 720686)
[17] = molecular target: Androgen receptor (Homo sapiens) (UniProt P10275); assay: qHTS assay to identify small molecule antagonists of the androgen receptor (AR) signaling pathway (AID 743035; active = well fitted inhibition curve with a large enough effect in the signal ratio in the repeat runs, not every such curve was filed as active; the % refers to the signal ratio)
Method in brief: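 Cell line: GeneBLAzer AR-UAS-bla GripTite (HEK293). Stimulus: R1881 added after compound. Exposure: 16 h, 37C, 5% CO2. Readout: LiveBLAzer B/G FRET fluorescence after 2 h at room temperature.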

[18] = molecular target: Androgen receptor (Homo sapiens) (UniProt P10275); assay: qHTS assay to identify small molecule agonists of the androgen receptor (AR) signaling pathway using the MDA cell line (AID 743040; also: nearly all actives have a fitted effect of over 20% in size)
Method in brief: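 After a 5 h incubation at 37C and 0% CO2, MDA-kb2 reporter cells were dosed with compounds in DMSO and kept 16 h under the same conditions. Luciferase activity was then read as luminescence with ONE-Glo.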

[19] = molecular target: Androgen receptor (Homo sapiens) (UniProt P10275); assay: qHTS assay to identify small molecule antagonists of the androgen receptor (AR) signaling pathway using the MDA cell line (AID 743042; also: nearly all actives have a fitted effect of over 55% in size)
Method in brief: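 Antagonist mode: compounds plus R1881 agonist added to MDA-kb2 AR-luc cells, incubated 16 h at 37C. Luciferase reporter luminescence quantified, with multiplexed CellTiter-Fluor readout for cell viability.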
% is scaled to controls: 0 for no effect and ±100 for the full control effect.

Sequence of Glucocorticoid receptor (Homo sapiens) (P04150 whole entry, looked up): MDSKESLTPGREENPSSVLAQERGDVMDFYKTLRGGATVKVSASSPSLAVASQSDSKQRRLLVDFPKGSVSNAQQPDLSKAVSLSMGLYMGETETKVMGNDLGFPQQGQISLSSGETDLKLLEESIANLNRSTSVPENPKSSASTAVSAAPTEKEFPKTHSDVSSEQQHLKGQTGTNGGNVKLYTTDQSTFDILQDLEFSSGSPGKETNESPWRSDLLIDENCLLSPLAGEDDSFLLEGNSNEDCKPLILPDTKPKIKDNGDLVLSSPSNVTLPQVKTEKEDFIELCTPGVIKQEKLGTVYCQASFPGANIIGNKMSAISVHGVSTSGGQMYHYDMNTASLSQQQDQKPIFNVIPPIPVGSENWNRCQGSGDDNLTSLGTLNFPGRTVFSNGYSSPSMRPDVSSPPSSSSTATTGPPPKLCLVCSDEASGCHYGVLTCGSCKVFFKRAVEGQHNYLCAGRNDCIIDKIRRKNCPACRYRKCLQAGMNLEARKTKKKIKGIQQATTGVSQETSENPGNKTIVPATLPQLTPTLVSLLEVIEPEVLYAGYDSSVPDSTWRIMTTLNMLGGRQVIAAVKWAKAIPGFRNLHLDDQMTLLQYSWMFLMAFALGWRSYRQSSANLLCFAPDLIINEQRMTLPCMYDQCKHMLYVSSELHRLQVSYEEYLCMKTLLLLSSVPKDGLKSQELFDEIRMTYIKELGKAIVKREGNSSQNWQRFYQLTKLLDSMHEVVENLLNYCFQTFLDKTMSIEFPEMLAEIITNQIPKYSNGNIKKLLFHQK
Sequence of Androgen receptor (Homo sapiens) (P10275 whole entry, looked up): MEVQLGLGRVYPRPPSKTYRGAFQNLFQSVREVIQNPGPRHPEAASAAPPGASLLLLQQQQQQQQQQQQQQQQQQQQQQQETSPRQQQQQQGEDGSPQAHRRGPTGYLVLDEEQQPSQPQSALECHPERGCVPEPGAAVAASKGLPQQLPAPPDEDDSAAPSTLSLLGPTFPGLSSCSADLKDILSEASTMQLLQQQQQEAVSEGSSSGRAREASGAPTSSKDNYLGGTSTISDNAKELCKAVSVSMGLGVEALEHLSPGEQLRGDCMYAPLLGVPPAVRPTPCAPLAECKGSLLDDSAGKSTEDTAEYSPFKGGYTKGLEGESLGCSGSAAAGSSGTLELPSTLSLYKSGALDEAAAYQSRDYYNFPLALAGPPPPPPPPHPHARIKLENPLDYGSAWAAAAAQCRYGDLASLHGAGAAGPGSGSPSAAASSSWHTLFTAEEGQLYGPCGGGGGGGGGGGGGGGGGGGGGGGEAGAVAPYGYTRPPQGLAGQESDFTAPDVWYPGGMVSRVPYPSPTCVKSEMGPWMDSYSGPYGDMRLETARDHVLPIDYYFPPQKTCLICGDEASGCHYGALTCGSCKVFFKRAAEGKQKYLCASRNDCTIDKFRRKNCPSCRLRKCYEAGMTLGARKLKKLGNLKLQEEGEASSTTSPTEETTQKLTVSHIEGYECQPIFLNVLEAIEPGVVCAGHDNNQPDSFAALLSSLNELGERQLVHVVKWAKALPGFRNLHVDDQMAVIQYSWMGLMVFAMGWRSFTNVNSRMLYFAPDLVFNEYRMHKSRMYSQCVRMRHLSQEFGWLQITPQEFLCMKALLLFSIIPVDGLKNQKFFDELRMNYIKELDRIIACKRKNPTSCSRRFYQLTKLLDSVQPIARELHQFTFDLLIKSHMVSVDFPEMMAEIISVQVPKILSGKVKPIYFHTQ

OC[C@@H](O)C(O)[C@@H](O)CO (stereo not given in full)
inactive: outcome [1] | outcome [2] | outcome [3] | outcome [4] | outcome [5] | outcome [6] | outcome [7] | Potency [8] | outcome [9] | outcome [10] | Potency [11] | Potency [12] | Potency [13] | outcome [14] | Potency [15]

CC1(C)[C@H]2CC[C@](C)(C2)[C@H]1O
inactive: outcome [1] | outcome [2] | outcome [3] | outcome [4] | outcome [5] | outcome [6] | outcome [16] | outcome [7] | outcome [10] | Potency [11] | Potency [12] | Potency [15]

NCC1(Cc2noc(=O)[nH]2)CCCCC1
inactive: outcome [1] | outcome [2] | outcome [3] | outcome [4] | outcome [5] | outcome [6] | outcome [16] | outcome [7] | outcome [10] | Potency [12] | Potency [13] | outcome [14] | Potency [15]

CCC(C)C(C)=O (stereo not given)
inactive: outcome [1] | outcome [2] | outcome [3] | outcome [4] | outcome [5] | outcome [6] | outcome [7] | Potency [8] | outcome [9] | Potency [11] | Potency [12] | Potency [13] | outcome [14] | Potency [15]

Cc1cc(-c2ccccc2)nnc1NCCN1CCOCC1
inactive: outcome [1] | outcome [2] | outcome [3] | outcome [4] | outcome [5] | outcome [6] | outcome [16] | outcome [7] | outcome [10] | Potency [11] | Potency [12] | Potency [13] | outcome [14] | Potency [15]

CC(C)=CCC/C(C)=C/COC=O
inactive: outcome [1] | outcome [2] | outcome [3] | outcome [4] | outcome [5] | outcome [6] | outcome [16] | outcome [7] | outcome [10] | Potency [11] | Potency [13] | outcome [14] | Potency [15]

[O]=[Mo](=[O])=[O]
inactive: fluorescence, % of fluorescein [1] -0.0315% [at 18.6 µM] | fluorescence, % of fluorescent control [2] 0.0055% [at 18.6 µM] | activity change [3] 0.118% [at 18.6 µM] | fluorescence, % of fluorescent control [4] 0.0845% [at 18.6 µM] | fluorescence, % of Rose Bengal [5] 0.0301% [at 18.6 µM] | fluorescence, % of fluorescent control [6] 0.041% [at 18.6 µM] | fluorescence, % of fluorescent control [7] 0.0613% [at 18.6 µM] | Potency [8] | outcome [9] | outcome [10] | Potency [11] | Potency [12] | Potency [13] | outcome [14] | Potency [15]

C=CCOC(=O)CCCCCC
inactive: outcome [1] | outcome [2] | outcome [3] | outcome [4] | outcome [5] | outcome [16] | outcome [7] | Potency [8] | outcome [9] | Potency [12] | Potency [13] | outcome [14] | outcome [17] | Potency [18] | Potency [15] | outcome [19]

C=CCCCC
inactive: outcome [1] | outcome [2] | outcome [3] | outcome [4] | outcome [5] | outcome [16] | outcome [7] | Potency [8] | outcome [9] | outcome [10] | Potency [11] | Potency [12] | outcome [14] | Potency [15]

CC1(C)Cc2cccc(N)c2O1
inactive: outcome [1] | outcome [2] | outcome [4] | outcome [5] | outcome [6] | outcome [16] | outcome [7] | Potency [8] | outcome [9] | outcome [10] | Potency [11] | Potency [12] | Potency [13] | outcome [14] | Potency [15]

COS(=O)(=O)O
inactive: outcome [1] | outcome [2] | outcome [3] | outcome [4] | outcome [5] | outcome [7] | outcome [10] | Potency [11] | Potency [12] | outcome [14] | Potency [15]

CCCCCCCCCCCCCCC(=O)NC(CO)CCCCCCCCCCCCCC (stereo not given)
inactive: outcome [1] | outcome [2] | outcome [3] | outcome [4] | outcome [5] | outcome [7] | Potency [8] | outcome [9] | outcome [10] | Potency [11] | Potency [13] | outcome [14] | Potency [15]
